Bioassay records (PubChem)
RORgamma inh = blocks mouse ROR gamma transcriptional activity; P51450; Drosophila S2 Gal4-RORgamma UAS-luciferase reporter, 20 h; Potency, µM (highest dose often 53.6 µM), actives largely listed as inhibitors; actives 5.4% (n = 310,000); further: nearly all actives have a fitted effect of over 60% in size
Target sequence (P51450 whole entry, looked up, the tested form may be a part): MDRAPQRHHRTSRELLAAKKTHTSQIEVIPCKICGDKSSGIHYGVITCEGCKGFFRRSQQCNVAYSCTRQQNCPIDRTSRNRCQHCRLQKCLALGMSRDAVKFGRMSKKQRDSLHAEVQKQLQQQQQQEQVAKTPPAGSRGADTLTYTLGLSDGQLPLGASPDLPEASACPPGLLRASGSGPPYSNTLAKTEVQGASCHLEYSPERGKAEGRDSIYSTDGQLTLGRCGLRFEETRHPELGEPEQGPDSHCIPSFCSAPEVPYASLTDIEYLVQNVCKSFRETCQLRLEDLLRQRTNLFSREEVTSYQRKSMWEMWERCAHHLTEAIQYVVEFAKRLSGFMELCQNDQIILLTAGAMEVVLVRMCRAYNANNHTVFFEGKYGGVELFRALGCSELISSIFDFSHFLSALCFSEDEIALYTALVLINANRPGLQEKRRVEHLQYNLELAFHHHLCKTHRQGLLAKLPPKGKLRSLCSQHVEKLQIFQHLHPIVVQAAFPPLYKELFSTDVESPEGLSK
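Luciferase reporter read in Schneider cells carrying Gal4-RORγ (mouse) and UAS-Photinus luciferase; cells given compound 1 h before 700 uM copper sulfate induction, then incubated 20 h at ambient temperature.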
GLP1R ag = GLP-1 receptor (human) agonism | P43220 | HEK293 GLP-1R CRE-luciferase, luminescence, 4-6 h; cells express a hypersensitive GLP-1R form | Potency, µM (highest dose often 45.6 µM), actives largely listed as activators | actives 0.007% (n = 380,000)
GLP-1R inv ag = inverse agonists of human GLP-1 receptor | HEK293 GLP-1R CRE-luciferase, luminescence, 24 h; GLP-1R form is constitutively active | actives 1.6% (n = 410,000) | Potency, µM (highest dose often 38.3 µM), actives largely listed as inhibitors; further: nearly all actives have a fitted effect of over 55% in size
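Inverse agonism was detected as reduced cAMP-driven luciferase luminescence after 24 h compound treatment. The cells were HEK293 clones expressing constitutively active human GLP-1R with the reporter. Reporter-only and GPR119 cell lines served as counterscreen controls.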
GLP1R cytotox = cytotoxic in the GLP-1 receptor inverse agonist counter-screen. HEK293 cAMP-luciferase reporter cells, luminescence, 24 h. Potency, µM (titrated, usually from 38.3 µM), actives largely listed as inhibitors. actives 0.13% (n = 410,000). AID 624418;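 further: loss of luciferase light is scored as toxicity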
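To flag toxic compounds, the library was rerun on cells for 24 hr at 37 deg C and 5% CO2. Viability-linked luminescence was captured 12 min after adding luciferase detection reagent.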
Gal4-VP16 FLuc = inhibits Gal4-VP16 luciferase reporter, ROR gamma counter-screen | Drosophila S2 Gal4-VP16 UAS-luciferase, luminescence, 20 h | Potency, µM (series often up to 53.6 µM), usual class: inhibitors | actives 3.5% (n = 310,000) | AID 2546;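 further: Gal4-VP16 expression switched on by copper sulfate through the metallothionein promoter; nearly all actives have a fitted effect of over 50% in size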
A number is an active result; n = inactive; u = inconclusive; x = no result shown; ! = not active in a repeat; [ ] = remark or other dose. In the library only some 5.9% were active in any assay of this set; here they are far more common. The call rests on the fitted dose curve; in most records, active means well fitted curve in the direction sought with a large enough effect; inconclusive means small, poorly fitted or top-dose-only effect, or another doubt; inactive means no such curve, though single readings can be large; an effect the other way counts as inactive or inconclusive.

SMILES | RORgamma inh | GLP1R ag | GLP-1R inv ag | GLP1R cytotox | Gal4-VP16 FLuc
Cc1ccc(C(=O)N2CC2C)cc1 (stereo unspecified) | x | n | n | n | x
N#Cc1ccc(CN2CC[C@@]3(CCCNC3)C2)cc1 | n | x | x | x | n
COc1ccc2[nH]c(C)c(CCNCc3cc(OC)c4c(c3)OCO4)c2c1 | x | n | u | n | x
CSSC | n | x | x | x | n
NC(=O)O | n | x | x | x | n
CSc1ccc(CN2CCN(c3ccccc3C)CC2)cc1 | n[1.91 µM] | n | u | n | n
O=C(N/N=C(\c1ccccc1)c1ccccn1)c1cccc([N+](=O)[O-])c1 | 0.447µM | n | u | u | n
CC(=O)N1CC[N+](C)(C)CC1 | n | x | x | x | n
Cc1ccccc1-n1c(/C=C/c2ccc(O)cc2)nc2ccccc2c1=O | x | x | 11µM | n | x
Cc1cccc(N)c1C | n | x | x | x | n
CCCCNC(C)(C)[P+](=O)O | x | n | x | x | x
CC(C)[C@H](NC(=O)[C@H](CC(=O)O)NC(=O)[C@H](Cc1ccccc1)NC(=O)[C@@H](C)NC(=O)[C@@H](N)Cc1ccc(O)cc1)C(=O)N[C@H](C(=O)NCC(N)=O)C(C)C | n | x | x | x | n
CN1CCN(C(=O)COc2ccc(-c3nc4ccccc4s3)cc2)CC1 | 5µM | n | 6.3µM | n | 10µM
Cc1cc(C)cc(NC(=O)Cn2cc(C(=O)c3cccs3)c3ccccc32)c1 | x | x | u | n | x
COc1ccc2[nH]c(C)c(CCNCc3cc(OC)c(OC)c(OC)c3)c2c1 | u | n | u | n | 17.8µM
Cc1c(Cl)ccc2sc(N3CCN(C(=O)CCS(=O)(=O)c4ccc(F)cc4)CC3)nc12 | x | x | u | n | x
COC(=O)[C@@]1(O)C[C@@H]2O[C@@]1(C)n1c3ccccc3c3c4c(c5c6ccccc6n2c5c31)C(=O)NC4 | n | x | x | x | u
O=[N+]([O-])c1ccc(NCc2ccc(Cl)cc2)c2ccncc12 | n | n | n | n | 11µM
CCOc1ccc2nc(N(CCN(CC)CC)C(=O)c3ccc([N+](=O)[O-])cc3)sc2c1 | n | n | u | n | n
N#CC(C(=O)C12CC3CC(CC(C3)C1)C2)c1nc2ccccc2[nH]1 (stereo unspecified) | 4µM | n | 1.1µM | n | 10µM
Cc1ccc(/C(CSc2nccn2-c2ncc(C(F)(F)F)cc2Cl)=N\O)cc1 | u | n | 3.55µM | n | u
Cc1nc2ccccc2c(=O)n1-c1cc([N+](=O)[O-])cc([N+](=O)[O-])c1 | 1.1µM | n | n | n | n
O=P(Nc1cccc(Cl)c1)(Oc1ccccc1)Oc1ccccc1 | n | n | 8.91µM | n | n
Cc1ccc(C(=O)NC(=S)NNS(=O)(=O)c2ccc(C)cc2)cc1 | 5.6µM | n | n | n[1.53 µM] | u
COc1cc(CN2CCN(C(=O)COc3ccccc3)CC2)cc(OC)c1OC | n | n | n | n | n
SMILES | RORgamma inh | GLP1R ag | GLP-1R inv ag | GLP1R cytotox | Gal4-VP16 FLuc
C/C=C/C=O | n | x | x | x | n
COP(=O)(OC)C(Nc1ccccn1)c1ccccc1 (stereo unspecified) | n | n | n | n | n
ClC1=C(Cl)C(Cl)(C2(Cl)C(Cl)=C(Cl)C(Cl)=C2Cl)C(Cl)=C1Cl | 8.91µM | x | x | x | 7.08µM
COc1cccc(C(=O)Nc2ccc(-c3nc4ccccc4o3)c(O)c2)c1 | 5.01µM | n | n | u | 7.08µM
COc1ccc(CN2C(=O)NC(=O)/C(=C/c3ccc(OC)c(OC)c3OC)C2=O)cc1 | n | n | n | n | 1.26µM
O=c1[nH]c(=O)n(CCC2=CCCCC2)c(O)c1/C=N/Nc1cccc2ccccc12 | n | n | n | n | u
CC(=O)Nc1ccc(NC(=O)c2nc(S(=O)(=O)Cc3ccccc3)ncc2Cl)cc1 | 2.24µM | n | u | u | 0.355µM
C=C1C([C@@]2(C)C(OC(C)=O)CC(=O)O[C@@](C)(COC(C)=O)C2CC(=O)OC)C(OC=O)C(OC(=O)C(OC(C)=O)C(C)CC)[C@]2(C)C(c3ccoc3)CC(=O)C12O (stereo partly specified) | n | x | x | x | n
C[N+](=O)[O-] | n | x | x | x | n
c1cnc2c(c1)ccc1cccnc12 | u | n | u | u | u
NC(=O)C1CCN(C2=C(NS(=O)(=O)c3ccc(Br)cc3)C(=O)c3ccccc3C2=O)CC1 | n | n | n | u | n
COc1ccc(C(=O)Nc2ccc(S(=O)(=O)N(Cc3ccccc3)c3ccccc3)cc2)cc1 | x | x | 5µM | n | x
COc1cc(OC)c(NS(=O)(=O)c2cc(-c3cnc(C4CC4)o3)ccc2C)cc1Cl | x | x | u | n | x
CCOc1cc2[nH]c(=S)n(CCCC(=O)N3CCC4(CC3)OCCO4)c(=O)c2cc1OCC | u | n | n | n | 20µM
CCN(CC)c1ccc(/C=C2\SC(=O)N(C(C)C)C2=O)o1 | 3.5µM | n | u | u | 4.5µM
COc1cc(/C=C2\SC(=S)N(CCC(=O)N3CCCCC3)C2=O)cc(OC)c1OC | u | n | 10µM | u | n
CCc1ccc(-n2nc(C)c3c(C(=O)NCCc4ccc(OC)c(OC)c4)cc(C)nc32)cc1 | x | x | u | n | x
c1ccc(CCN2CCC(N3CCN(c4ccccc4)CC3)CC2)cc1 | n | n | n | n | n
C=C1C(=O)O[C@H]2C[C@H]1[C@@H](OC(C)=O)C/C(C)=C/CC/C(C)=C\CC[C@]2(C)O | x | n | 7.1µM | u | x
O=C1C(Cl)=C(Cl)C(=O)C(Cl)=C1Cl | 4.47µM | x | x | x | u
C=CCc1c(C)[nH]c(=S)c(C#N)c1C | 6.31µM | n | n | n | u
COP(=S)(OC)Oc1ccc([N+](=O)[O-])cc1 | 11µM! | x | x | x | 10µM!
CCn1c(=O)oc2cc(NC(=O)CCl)ccc21 | 11µM | n | u | u | u
Cc1cc(N/N=C/c2ccc(O)c(C)c2O)nc(-c2ccccc2O)n1 | n | n | u | 10µM | n
CN1CC(C(=O)c2ccc(Cl)cc2)C(c2ccc(Cl)cc2Cl)C1 (stereo unspecified) | n | n | 8.9µM | n | n
SMILES | RORgamma inh | GLP1R ag | GLP-1R inv ag | GLP1R cytotox | Gal4-VP16 FLuc
S=C=Nc1ccccn1 | 5µM | n | n | n | u
Cn1cnc([N+](=O)[O-])c1Oc1cccc(O)c1 | n | n | n | u | 13µM
COc1c2c(cc3c1OCO3)C13C=CC(OC)CC1N(C2)CC3O (stereo unspecified) | n | x | x | x | n
ClCc1ccccc1 | n | x | x | x | n
CCOC(=O)N1C(C)CN(/[N+]([O-])=N/Oc2ccc([N+](=O)[O-])cc2[N+](=O)[O-])CC1C (stereo unspecified) | 11µM | x | x | x | u
CCn1ccnc1CN1CCCC(C(=O)c2cc(C)c(OC)c(C)c2)C1 (stereo unspecified) | 2.5µM | n | u | u | 11µM
N#CC(C#N)=Cc1ccc(O)c(O)c1 | 15.8µM | n | n | n | 14.1µM!
O=c1c2ccccc2nc(/C=C/c2cccnc2)n1Cc1ccccc1 | n | n | 5µM | n | n
